For 96 molecules, inhibition results are on record in PubChem BioAssay AID504329 (Southern Research Specialized Biocontainment Screening …, 2011).

Screen size: about 340,000 compounds; about 1,000 (0.29%) were called active. Not all results are given here. Results with a measured potency or affinity are listed apart. Unmarked numbers belong to inactive results. Rule as the data show it: inconclusive = inhibition above about 27% without an active follow-up result; inactive = below that.

By inhibition is commonly meant the relative decrease from the control value, in per cent.

The test can be described thus: H1N1 influenza NS1A inhibitors, functional cell based assay (AID 504329). Particulars: percent inhibition, at 12.5 µM, active compounds read high.
Regarding `CN1CCN(C(=O)c2ccc3ccccc3c2)CC1`, the inhibition is -18.4%.

`Oc1cc(-c2ccc(N3CCCCC3)nc2)cc2cccnc12`: the inhibition is -0.13%.

Consider `Cc1cc(N2CCN(C)CC2)nc(-c2ccccc2O)n1`, for which the inhibition is 8.33%.

As for `CC(C)(C)c1ccc(C(=O)N2CCNCC2)cc1`, the inhibition was -7.49%.

As for `CN1CCN(C(=O)c2ccc3nc(-c4ccccc4)c(-c4ccccc4)nc3c2)CC1`, the inhibition was -4.76%.

For `O=C(c1ccc(-c2ccccc2)cc1)N1CCN(c2ncccn2)CC1`, the inhibition was 20.6%.

As for `Cc1[nH]c2ccccc2c1C(=O)C(=O)N1CC(C)OC(C)C1` (stereo unspecified), the inhibition was -0.55%.

`COc1ccc(NC(=O)CN(C)C(=O)C2CSC3(C)CCC(=O)N23)cc1` (stereo unspecified): the inhibition is -5.66%.

Consider `O=C(CCNC(=O)N1CC(=O)Nc2ccccc21)Nc1ccc(Cl)cc1`, for which the inhibition is -4.42%.

As for `Cc1cc(C(=O)NN)c2cc(Br)ccc2n1`, the inhibition is -10.8%.

Consider `O=C(c1ccc(F)cc1F)N1CCC(N2CCC(C(=O)N3CCOCC3)CC2)CC1`, for which the inhibition was 4.56%.

For `CCOC(=O)C(=O)Nc1ccccc1C(=O)NCc1ccccc1`, the inhibition was -18.5%.

In the case of `CC(C)Cn1cnc2c(c1=N)C(c1ccccc1)C1=C(CC(C)(C)CC1=O)O2` (stereo unspecified), the inhibition was 0.81%.

Take `O=C(c1ccco1)[C@@H]1[C@@H]2C(=O)N(c3ccc(F)cc3)C(=O)[C@@H]2[C@H]2C=Cc3ccccc3N21`: the inhibition was 0.66%.

For the molecule `COc1ccc(C2C(C(=O)c3ccccc3)N3c4ccccc4C=CC3C2[N+](=O)[O-])cc1` (stereo unspecified), the inhibition is -12.1%.

For `Cc1cc(C)cc(N2C(=O)CCN(Cc3ccccc3)C2=O)c1`, the inhibition was 0.48%.

On to `CC1=NN(c2ccccc2)C(=O)/C1=C/C=C/C=C/N(C)C`, for which the inhibition was 22.1%.

Consider `CC1=NN(c2ccccc2)C(=O)/C1=C/c1ccc(Cl)cc1`, for which the inhibition is 4.56%.

On to `Cc1c(N=C/C=C2\N(C)c3ccccc3C2(C)C)c(=O)n(-c2ccccc2)n1C`, for which the inhibition is 1.39%.

Turning to `CC1=NN(c2ccccc2)C(=O)/C1=C/c1cccs1`, the inhibition is 24.1%.

With `CC1=NN(c2ccccc2)C(=O)/C1=C\C=C1\N(C)c2ccccc2C1(C)C`, the inhibition was 25.6%.

With `CC1=NN(c2ccccc2)C(=O)/C1=C/c1cccc(C)c1`, the inhibition was -0.71%.

As to `CC1=NN(c2ccccc2)C(=O)/C1=C/N(C)C`, the inhibition is 12.1%.

As to `CC1=NN(c2ccccc2)C(=O)/C1=C/C=C/c1ccccc1`, the inhibition was 9.01%.

Turning to `CC(=O)Nc1cc(C)c2nc(NC(C)=O)sc2c1`, the inhibition is 8.68%.

Take `Cc1cc(C)c2nc(N3CCCC(C(=O)NC4CCCC4)C3)sc2c1` (stereo unspecified): the inhibition is 1.03%.

With `CN(CC(=O)Nc1c(Cl)cccc1Cl)C(=O)CCC1CCCC1`, the inhibition is -7.47%.

Consider `CCOc1ccc(OCCC(=O)OCC(=O)NCc2ccccc2)cc1`, for which the inhibition is 4.79%.

As for `Cc1nc2ccccc2c2oc(C(=O)N3CCc4ccccc4C3)cc12`, the inhibition is 14.6%.

`COc1ccccc1C(=O)NC(=O)COC(=O)c1ccc(Cl)cc1[N+](=O)[O-]`: the inhibition is 11.3%.

In the case of `O=C(N/N=C\C=C\c1ccc2c(c1)OCO2)C1COc2ccccc2O1` (stereo unspecified), the inhibition was -2.03%.

For the molecule `O=C1NC(=O)N(c2ccccc2)C(=O)/C1=C/C=C/c1ccco1`, the inhibition is -5.11%.

For `CCOC(=O)CC1=NN(c2ccccc2)C(=O)/C1=C\c1ccc(OC)cc1OC`, the inhibition was 17.9%.

`Cc1ccc(N2C(=O)NC(=O)/C(=C\C=C\c3ccco3)C2=O)cc1`: the inhibition is -8.27%.

For `COC(=O)CC1=NN(c2ccccc2)C(=O)/C1=C\c1ccc(OC)cc1`, the inhibition is 3.36%.

Regarding `O=C(O)c1ccc(N2C(=O)/C(=C/C=C/c3ccccc3)SC2=S)cc1`, the inhibition was -0.2%.

Take `CN1/C(=C\C=C2C(=O)NC(=S)NC2=O)C(C)(C)c2ccccc21`: the inhibition is 6.82%.

Turning to `CN1/C(=C\C=C2C(=O)NC(=O)NC2=O)C(C)(C)c2ccccc21`, the inhibition was -3.94%.

On to `O=C1CC(N2C(=O)/C(=C/C=C/c3ccccc3)SC2=S)C(=O)N1c1ccccc1` (stereo unspecified), for which the inhibition is 7.39%.

Consider `Cc1ccc(S(=O)(=O)CCC(=O)OC2CC(C)OC2=O)cc1` (stereo unspecified), for which the inhibition is -7.36%.

Regarding `C=CCOc1ccc(Br)cc1/C=C1\NC(=S)N(C(C)=O)C1=O`, the inhibition is 5.35%.

Consider `O=C(O)CP(=O)(c1ccccc1)c1ccccc1`, for which the inhibition is -20.8%.

As for `O=C(NC1CC1)C1CSC(c2cccnc2)=N1` (stereo unspecified), the inhibition was -5.68%.

As to `COC(=O)CNC(=O)CNC(=O)c1nn(-c2ccc(OC)c(Cl)c2)c(=O)c2ccccc12`, the inhibition was -9.13%.

For `Cc1ccc(S(=O)(=O)c2nc(NCCN(C)C)sc2Cl)cc1`, the inhibition is 3.06%.

Take `CCOC(=O)C1=C(C(=O)OCC)N(Cc2ccccc2)CCC1=O`: the inhibition was -3.47%.

As for `Cc1ccc(/C=N/NC(=O)C(C)NC(=O)c2ccccc2)cc1` (stereo unspecified), the inhibition was -0.33%.

For `CCC(C)NC(=O)CSc1nc2ccccc2c(=O)n1-c1c(C)n(C)n(-c2ccccc2)c1=O` (stereo unspecified), the inhibition was -0.57%.

As for `Fc1ccccc1CSc1nnc(-c2cnccn2)n1Cc1ccco1`, the inhibition is -1.61%.

Regarding `O=C(NCCc1ccccc1)c1cc(-c2ccccc2)c(N2CCOCC2)s1`, the inhibition is 1.49%.

For `CCCNC(=O)c1cc(-c2ccccc2)c(N2CCCCC2)s1`, the inhibition is -16.7%.

As for `CNc1cccnc1C=NNC(N)=S`, the inhibition was 17.7%.

Regarding `Cc1[nH]c2ccccc2c1/C=N/NC(N)=S`, the inhibition was 5.2%.

Take `CC(=O)n1cc(/C=N/NC(N)=S)c2ccccc21`: the inhibition is -5.48%.

Consider `NC(=S)N/N=C/c1c(O)ccc2ccccc12`, for which the inhibition was -3.38%.

`Cn1cc(/C=N/NC(N)=S)c2ccccc21`: the inhibition is -12.5%.

`NC(=S)N/N=C\c1c2ccccc2cc2ccccc12`: the inhibition is 8.41%.

In the case of `O=C(Nc1ccccc1)c1ccc(S(=O)(=O)NCc2cccnc2)cc1`, the inhibition is 10.4%.

Take `CCn1c(SCC(=O)Nc2nc(-c3ccccc3)cs2)nc2c1c(=O)n(C)c(=O)n2C`: the inhibition was 4.76%.

For the molecule `Cc1ccccc1-c1n[nH]c(=S)n1/N=C/C=C/c1ccco1`, the inhibition was -17.6%.

Turning to `CNC(=O)Cn1nc(-c2ccc(C)c(S(=O)(=O)N(C)C)c2)c2ccccc2c1=O`, the inhibition was -13.6%.

Turning to `CC(=O)N(C1=C(N2CCOCC2)C(=O)c2ccccc2C1=O)c1ccc(C(=O)O)cc1`, the inhibition was 0.48%.

As to `COc1ccccc1NC1=C(N2CCCCC2)C(=O)c2ccccc2C1=O`, the inhibition is -0.23%.

Take `CC(=O)N(C)C1=C(N2CCOCC2)C(=O)c2ccccc2C1=O`: the inhibition was 1.43%.

With `O=C1C(Nc2ccccc2)=C(N2CCCCC2)C(=O)c2ccccc21`, the inhibition is 15.3%.

For the molecule `O=C(Nc1ccc(OC(F)F)cc1)c1cc(S(=O)(=O)N2CCOCC2)ccc1F`, the inhibition is -7.89%.

`COCc1c(C(=O)OCC(=O)N(C)C2CCS(=O)(=O)C2)oc2ccccc12` (stereo unspecified): the inhibition is -9.04%.

Turning to `Cc1ccccc1NC(NC(=O)c1cccnc1)C(Cl)(Cl)Cl` (stereo unspecified), the inhibition was -5.69%.

Consider `Cc1ccc(S(=O)(=O)/N=C2\C=C(NS(=O)(=O)c3ccccc3)C(=O)c3ccccc32)cc1`, for which the inhibition is 8.43%.

In the case of `Cc1ccc(S(=O)(=O)Nc2ccc(N=Nc3ccc(O)cc3)cc2)cc1`, the inhibition is 4.71%.

With `COCCC(=O)N1CCC(Oc2ccc(C(=O)NC3CCOC(C)(C)C3)cc2)CC1` (stereo unspecified), the inhibition is 5.89%.

In the case of `O=C1C(=O)c2ccccc2-c2ccccc21`, the inhibition is 5.48%.

Take `O=C1C(=O)c2ccc(-c3ccccc3)cc2-c2ccccc21`: the inhibition was -3.6%.

With `CC1CCN(CCCNC(=O)c2cc3c(s2)-c2ccccc2OC3)CC1`, the inhibition is -6.94%.

On to `Cc1c(Cl)cccc1NC(=O)CC1Oc2ccccc2NC1=O` (stereo unspecified), for which the inhibition was -22.6%.

`CN(C)S(=O)(=O)c1cccc(NC(=S)N/N=C/c2cc(Br)ccc2O)c1`: the inhibition is -4.31%.

As to `Oc1ccc(/C=N/NC(=S)Nc2cccnc2)cc1O`, the inhibition is -4.43%.

For `S=C(N/N=C/c1ccc2ncccc2c1)Nc1cccnc1`, the inhibition was -1.92%.

Take `Fc1cccc(F)c1/C=N/NC(=S)Nc1cccnc1`: the inhibition was 4.25%.

Turning to `COc1cc(/C=N/NC(=S)Nc2cccnc2)cc(OC)c1OC`, the inhibition is -1.86%.

Regarding `Fc1ccc(/C=N/NC(=S)Nc2cccnc2)cc1F`, the inhibition is 5.25%.

As for `COc1cccc(/C=N/NC(=S)Nc2cccc(S(=O)(=O)N(C)C)c2)c1`, the inhibition was -0.6%.

Regarding `Fc1ccc(/C=N/NC(=S)Nc2cccnc2)cc1`, the inhibition is -6.6%.

Consider `O=S(=O)(c1ccccc1)N1CCN(C2CCCCCCC2)CC1`, for which the inhibition is -3.77%.

Consider `CCCn1c(=O)c(C(=O)NCc2ccc3c(c2)OCO3)c(O)c2ccccc21`, for which the inhibition was -2.14%.

Consider `COc1ccc2oc(C(=O)OCC(=O)N3CC(C)CC(C)C3)c(C)c2c1` (stereo unspecified), for which the inhibition is -0.35%.

Consider `CSCCC(NC(=O)c1ccccc1)C(=O)NC1CCCC1` (stereo unspecified), for which the inhibition was 1.8%.

Consider `COC(=O)c1ccc2c(c1)C(=O)/C(=C/c1ccc(C)cc1)O2`, for which the inhibition is 0.65%.

As to `CC1(C)Cc2c(cnn2-c2ccccc2)C(NC(=O)CCCn2cncn2)C1` (stereo unspecified), the inhibition was 4.41%.

Take `Cc1ccccc1CN1CCC(n2nccc2NC(=O)CCCc2ccccc2)CC1`: the inhibition is -1.87%.

Take `O=C(NCc1cnn(-c2ccccc2)c1)C1CCC(=O)N(C2CC2)C1` (stereo unspecified): the inhibition was -1.14%.

Take `CC(C)C(NC(=O)C(NC(=O)C1OC2OC(C)(C)OC2C2OC(C)(C)OC12)C(C)C)C(=O)O` (stereo unspecified): the inhibition was 4.15%.

In the case of `Fc1c(F)c(F)c(/C=N/NC(=S)Nc2cccnc2)c(F)c1F`, the inhibition was 4.9%.

Take `COc1ccccc1/C=N/NC(=S)Nc1cccnc1`: the inhibition is 2.47%.

For the molecule `COc1cccc(/C=N/NC(=S)Nc2cccnc2)c1`, the inhibition was 8.47%.

For `Oc1ccc(/C=N/NC(=S)Nc2cccnc2)cc1`, the inhibition is -2.94%.
